These results are taken from PubChem BioAssay (NCI).

Structures are written as SMILES. The panel holds about 79,000 compounds, 15% with a hit somewhere; the sample as a whole holds those more often. A number with no mark means an inactive call. The source made the active and inactive calls. Cut-off read from the data, not from the text of the source: active = growth inhibition above about 70%; inactive = the rest.

The nature of one assay: NCI Yeast Anticancer Drug Screen. Data for the cln2 rad14 strain (AID 165).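 Note: 0% = growth equal to vehicle treated cultures.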 The note with it: S. cerevisiae cln2 rad14 strain, at 50.0 µM, active compounds read high. The method in brief: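 The screen exposed genetically defined yeast (cln2 rad14) to test compounds and scored growth inhibition relative to vehicle-treated controls.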
Regarding `CN1C(=O)NC(C)(CCOCc2ccccc2)C1=O` (configuration not stated), the growth inhibition is -1.25%.

For `CCCC(O)C(CC)[N+](=O)[O-]` (configuration not stated), the growth inhibition is 3.65%.

As to `O=C(O)/C=C/C(=O)Nc1ccc(C(=O)O)cc1`, the growth inhibition is 7.6%.

For `O=C(NNC(=O)c1cccc2ccccc12)c1ccccc1F`, the growth inhibition is 1.35%.

Turning to `BrC1(C2(Br)N(c3ccccc3)CCN2c2ccccc2)N(c2ccccc2)CCN1c1ccccc1`, the growth inhibition is 10.2%.

For the compound `COC1CCC(C(C)(C)C)CC1` (configuration not stated), the growth inhibition is -3.8%.

Consider `CCCCCCCCCOCC(COP(=O)([O-])OCC[N+](C)(C)C)OC` (configuration not stated), for which the growth inhibition is -22.4%.

The nature of a further assay: NCI Yeast Anticancer Drug Screen. Data for the bub3 strain (AID 167). To be noted: S. cerevisiae bub3 mutant strain, at 50.0 µM, active compounds read high. In a few lines: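 Part of a panel of yeast mutants defective in DNA damage repair or cell cycle regulation. Each strain is grown with compound, and inhibition is calculated relative to solvent-treated cultures.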
Consider `CN(CCc1ccccn1)C(=S)N/N=C/c1ccccn1`, for which the growth inhibition was 89.8% (active).

Take `CC(C)CC(C)N=C1CC2CCC1(C)C2(C)C` (configuration not stated): the growth inhibition was -7.15%.

For `COC1OC(OC)c2cc([N+](=O)[O-])ccc21` (configuration not stated), the growth inhibition is -11.1%.

`CCC(=O)c1ccc(OC(=O)Nc2ccc(Cl)cc2[N+](=O)[O-])cc1`: the growth inhibition was 26.2%.

In the case of `CCCCCCC(=O)CC1(C(=O)OC)NC(=S)NC(=O)C1C#N` (configuration not stated), the growth inhibition is -9.55%.

Take `CCCCCC[N+]12CC=C3COC(=O)C(C)(O)C(C)(O)C(C)C(=O)OC(CC1)C32` (configuration not stated): the growth inhibition is -3.35%.

`Cc1cc(C)[n+](C)c(/C=C/c2ccc([N+](=O)[O-])cc2)n1`: the growth inhibition is 22.4%.

For `CC1(c2ccccc2)SCCS1`, the growth inhibition is -13.9%.

With `COC(=O)c1ccc(O)c(CN(C)C)c1`, the growth inhibition was -15.1%.

On to `Cc1ccc(CO)cc1`, for which the growth inhibition is -2.05%.

Take `NC(=S)N/N=C/c1ccccc1S(=O)(=O)O`: the growth inhibition was 0.05%.

As for `NC(=O)C(F)(F)C(F)(F)C(N)=O`, the growth inhibition is 3.25%.

Regarding `COc1ccc(SC(N(C)C)=[N+](C)C)cc1`, the growth inhibition was 2.8%.

In the case of `CCCCc1c(O)nc(NCCCC(N)C(=O)O)[nH]c1=O` (configuration not stated), the growth inhibition was -4.6%.

Regarding `CN(C)CCC(O)(c1ccccc1)C(O)(CCN(C)C)c1ccccc1` (configuration not stated), the growth inhibition is -13.8%.

As to `Oc1ccc2ccccc2c1-c1c(OC(c2ccccc2)c2ccccc2)ccc2ccccc12`, the growth inhibition is -4.65%.

Regarding `CN1CCC(C[CH2][Sn]([c]2ccccc2)([c]2ccccc2)[c]2ccccc2)CC1`, the growth inhibition is 49%.

As for `O=C(c1c(F)c(F)c(F)c(F)c1F)n1c(=O)[nH]c2ccccc21`, the growth inhibition is 23.3%.

For the compound `O=C1OC(=O)c2ccc(SCC(O)CCl)c3cccc1c23` (configuration not stated), the growth inhibition is 98.9% (active).

As for `O=C(O)C1C(C2c3ccc(O)cc3Oc3cc(O)ccc32)C2(Cl)C(Cl)=C(Cl)C1(Cl)C2(Cl)Cl` (configuration not stated), the growth inhibition was 81.6% (active).

In the case of `COc1ccccc1C(=O)C(CN(C)C)CN(C)C`, the growth inhibition is -23.3%.

Take `C/C(=N\NC(=O)C[N+](C)(C)C)c1sc(-c2cccnc2)nc1C`: the growth inhibition is -4.4%.

Take `CCOC(C#CC(=O)C(C)C)OCC`: the growth inhibition was 27.4%.

Consider `O=C1c2cc([N+](=O)[O-])cc3cc([N+](=O)[O-])cc(c23)C(=O)N1CCNCCNCCNCCN1C(=O)c2cc([N+](=O)[O-])cc3cc([N+](=O)[O-])cc(c23)C1=O`, for which the growth inhibition was 89% (active).

As to `COc1ccc(C2C(=O)C(Cl)N2Nc2nc(C)cc(=O)[nH]2)cc1OC` (configuration not stated), the growth inhibition is -27.9%.

With `NC1=NN(c2ccccc2)C(=O)/C1=C\n1c(=S)[nH]c2ccccc21`, the growth inhibition is -25.4%.

Take `O=C(OCCc1ccccc1)C(O)c1ccccc1` (configuration not stated): the growth inhibition is 6.6%.

Take `COC(=O)/C=C(\C(=O)OC)C(C(=O)c1ccccc1)=P(c1ccccc1)(c1ccccc1)c1ccccc1`: the growth inhibition is 3.55%.

Turning to `COc1ccc2c(N=[N+]=[N-])cc(C)nc2c1`, the growth inhibition is 1.55%.

With `CC(C)N(C(=O)C1C2CCC(CC2)C1C(=O)N(C(C)C)C(C)C)C(C)C` (configuration not stated), the growth inhibition is 27.6%.

For `CC(C)(C)OC(=O)c1c2ccccc2cc2ccccc12`, the growth inhibition is 12.1%.

Consider `C=CCNC(=S)Nc1ccc(OC(=O)NC(C)(C)C)cc1`, for which the growth inhibition is 25.3%.

Take `COC(=O)CNC(=O)C(Cc1ccccc1)NC(=O)OCc1ccccc1` (configuration not stated): the growth inhibition is 15.8%.

On to `CN1C(=O)NC(C)(CCOCc2ccccc2)C1=O` (configuration not stated), for which the growth inhibition is 6.65%.

For `CCCC(O)C(CC)[N+](=O)[O-]` (configuration not stated), the growth inhibition was 0.1%.

As to `O=C(O)/C=C/C(=O)Nc1ccc(C(=O)O)cc1`, the growth inhibition is -20.9%.

Turning to `O=C(NNC(=O)c1cccc2ccccc12)c1ccccc1F`, the growth inhibition was -11.6%.

As for `BrC1(C2(Br)N(c3ccccc3)CCN2c2ccccc2)N(c2ccccc2)CCN1c1ccccc1`, the growth inhibition was 2%.

In the case of `COC1CCC(C(C)(C)C)CC1` (configuration not stated), the growth inhibition was 5.85%.

As for `CCCCCCCCCOCC(COP(=O)([O-])OCC[N+](C)(C)C)OC` (configuration not stated), the growth inhibition is -7.75%.

The next assay is described as follows: NCI Yeast Anticancer Drug Screen. Data for the mlh1 rad18 strain (AID 175). To be noted: S. cerevisiae mlh1 rad18 strain growth inhibition; at 50.0 µM; active compounds read high. In a few lines:
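Compound-treated yeast growth, normalised to vehicle controls. Strain bears defined DNA repair mutations.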
As for `CN(CCc1ccccn1)C(=S)N/N=C/c1ccccn1`, the growth inhibition is 91% (active).

Turning to `CC(C)CC(C)N=C1CC2CCC1(C)C2(C)C` (configuration not stated), the growth inhibition was -7.05%.

As to `COC1OC(OC)c2cc([N+](=O)[O-])ccc21` (configuration not stated), the growth inhibition was 50.2%.

On to `CCC(=O)c1ccc(OC(=O)Nc2ccc(Cl)cc2[N+](=O)[O-])cc1`, for which the growth inhibition is -124%.

As for `CCCCCCC(=O)CC1(C(=O)OC)NC(=S)NC(=O)C1C#N` (configuration not stated), the growth inhibition was 15.8%.

Regarding `CCCCCC[N+]12CC=C3COC(=O)C(C)(O)C(C)(O)C(C)C(=O)OC(CC1)C32` (configuration not stated), the growth inhibition was 7.85%.

In the case of `Cc1cc(C)[n+](C)c(/C=C/c2ccc([N+](=O)[O-])cc2)n1`, the growth inhibition was 23.2%.

Turning to `CC1(c2ccccc2)SCCS1`, the growth inhibition is -6.4%.

Consider `COC(=O)c1ccc(O)c(CN(C)C)c1`, for which the growth inhibition is 18.8%.

Consider `Cc1ccc(CO)cc1`, for which the growth inhibition was 21.7%.

Take `NC(=S)N/N=C/c1ccccc1S(=O)(=O)O`: the growth inhibition is -4.7%.

For the compound `NC(=O)C(F)(F)C(F)(F)C(N)=O`, the growth inhibition is -1.9%.

As to `COc1ccc(SC(N(C)C)=[N+](C)C)cc1`, the growth inhibition is 3.8%.

With `CCCCc1c(O)nc(NCCCC(N)C(=O)O)[nH]c1=O` (configuration not stated), the growth inhibition was -17.8%.

Turning to `CN(C)CCC(O)(c1ccccc1)C(O)(CCN(C)C)c1ccccc1` (configuration not stated), the growth inhibition was -16.4%.

As for `Oc1ccc2ccccc2c1-c1c(OC(c2ccccc2)c2ccccc2)ccc2ccccc12`, the growth inhibition is -13.1%.

Take `CN1CCC(C[CH2][Sn]([c]2ccccc2)([c]2ccccc2)[c]2ccccc2)CC1`: the growth inhibition was 57.5%.

On to `O=C(c1c(F)c(F)c(F)c(F)c1F)n1c(=O)[nH]c2ccccc21`, for which the growth inhibition was -27.4%.

Regarding `O=C1OC(=O)c2ccc(SCC(O)CCl)c3cccc1c23` (configuration not stated), the growth inhibition is 99.2% (active).

With `O=C(O)C1C(C2c3ccc(O)cc3Oc3cc(O)ccc32)C2(Cl)C(Cl)=C(Cl)C1(Cl)C2(Cl)Cl` (configuration not stated), the growth inhibition was 95.3% (active).

On to `COc1ccccc1C(=O)C(CN(C)C)CN(C)C`, for which the growth inhibition is 13.7%.

As for `C/C(=N\NC(=O)C[N+](C)(C)C)c1sc(-c2cccnc2)nc1C`, the growth inhibition is -4.05%.

As to `CCOC(C#CC(=O)C(C)C)OCC`, the growth inhibition is 19.4%.

As to `O=C1c2cc([N+](=O)[O-])cc3cc([N+](=O)[O-])cc(c23)C(=O)N1CCNCCNCCNCCN1C(=O)c2cc([N+](=O)[O-])cc3cc([N+](=O)[O-])cc(c23)C1=O`, the growth inhibition was 86.1% (active).

As to `COc1ccc(C2C(=O)C(Cl)N2Nc2nc(C)cc(=O)[nH]2)cc1OC` (configuration not stated), the growth inhibition is -15.8%.

As for `NC1=NN(c2ccccc2)C(=O)/C1=C\n1c(=S)[nH]c2ccccc21`, the growth inhibition is -26.6%.

Regarding `O=C(OCCc1ccccc1)C(O)c1ccccc1` (configuration not stated), the growth inhibition is -1.3%.

Regarding `COC(=O)/C=C(\C(=O)OC)C(C(=O)c1ccccc1)=P(c1ccccc1)(c1ccccc1)c1ccccc1`, the growth inhibition is 1.15%.

With `COc1ccc2c(N=[N+]=[N-])cc(C)nc2c1`, the growth inhibition was 20.4%.

On to `CC(C)N(C(=O)C1C2CCC(CC2)C1C(=O)N(C(C)C)C(C)C)C(C)C` (configuration not stated), for which the growth inhibition is 20.7%.

In the case of `CC(C)(C)OC(=O)c1c2ccccc2cc2ccccc12`, the growth inhibition was 10.3%.

With `C=CCNC(=S)Nc1ccc(OC(=O)NC(C)(C)C)cc1`, the growth inhibition was 0.1%.

Turning to `COC(=O)CNC(=O)C(Cc1ccccc1)NC(=O)OCc1ccccc1` (configuration not stated), the growth inhibition is -3.3%.

With `CN1C(=O)NC(C)(CCOCc2ccccc2)C1=O` (configuration not stated), the growth inhibition is 8.65%.

As to `CCCC(O)C(CC)[N+](=O)[O-]` (configuration not stated), the growth inhibition was 5.75%.

Regarding `O=C(O)/C=C/C(=O)Nc1ccc(C(=O)O)cc1`, the growth inhibition was -3.7%.

Regarding `O=C(NNC(=O)c1cccc2ccccc12)c1ccccc1F`, the growth inhibition is -15.9%.

Regarding `BrC1(C2(Br)N(c3ccccc3)CCN2c2ccccc2)N(c2ccccc2)CCN1c1ccccc1`, the growth inhibition is 11.6%.

For `COC1CCC(C(C)(C)C)CC1` (configuration not stated), the growth inhibition was -21.7%.

As for `CCCCCCCCCOCC(COP(=O)([O-])OCC[N+](C)(C)C)OC` (configuration not stated), the growth inhibition is 17.5%.
